Records with an inconclusive call do not appear. A call without a number means that no potency is given here. Calls of active or inactive are those of the source. Calls follow the shape of the dose curve; as a rule, active = well fitted cell-killing curve with a large enough effect in the repeat runs; inconclusive = weak or mixed curves, or effect the other way; inactive = flat fitted curve, though single readings scatter.

This note sets out measurements from PubChem BioAssay (Tox21).

Experiment [1] is described as follows: cAMP Responsive Elements (CRE) small molecule antagonists, cell-based qHTS assay: qHTS cell viability counter screen (AID 2060913). Also: nearly all actives have a fitted effect of over 40% in size. Summed up:
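HEK293T CRE-bla, 2,000 cells/well, 18 h preincubation; cpd in DMSO + NKH477 0.25 uM final, 3 h 37 C/5% CO2; LiveBLAzer 2 h RT, then CellTiter-Glo 30 min RT, luminescence.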
Background: qHTS replaces the single test concentration by a dilution series.

Experiment [2] in a line: cAMP Responsive Elements (CRE) small molecule agonists, cell-based qHTS assay: qHTS cell viability counter screen (AID 2060914). Also: nearly all actives have a fitted effect of over 50% in size. Also: potency is read from the fitted curve at half-maximal effect. The essentials:
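In the same wells as the reporter read, viability of CRE-bla HEK 293T cells was quantified by CellTiter-Glo luminescence after a 3 h compound exposure.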

For `Cn1c(N)nc2c3cccnc3ccc21`, the Potency result in experiment [1] and in experiment [2] was “inactive” throughout.

On to `[As]#[In]`, for which the Potency entry in experiment [1] is “inactive”. In addition, the Potency in experiment [2] was 2170 nM (active).

For the compound `Cc1ccc(OP(=O)(Oc2ccc(C)cc2)Oc2ccc(C)cc2)cc1`, the Potency result in experiment [1] and in experiment [2] was “inactive” in each case.

For the compound `COc1ccc(/C(=C/C(=O)N2CCOCC2)c2ccc(Cl)cc2)cc1OC`, the Potency result in experiment [1] and in experiment [2] was “inactive” throughout.

`Cc1c(Cl)c(=O)oc2cc(OP(=O)(OCCCl)OCCCl)ccc12`: the Potency entry in experiment [1] and in experiment [2] was “inactive” throughout.

As for `N#Cc1cc([N+](=O)[O-])ccc1N`, the Potency result in experiment [1] and in experiment [2] was “inactive” each time.

Regarding `O=C(CBr)OCc1ccccc1`, the Potency entry in experiment [1] and in experiment [2] was “inactive” in each case.

As to `BrC(Br)Br`, the Potency entry in experiment [1] and in experiment [2] was “inactive” in each case.

For the compound `CCCCCCC#N`, the Potency entry in experiment [1] and in experiment [2] was “inactive” each time.

For the compound `CCCCCCOC(=O)c1ccccc1C(=O)OCCCCCC`, the Potency result in experiment [1] and in experiment [2] was “inactive” in each case.

Consider `COP(=S)(OC)SCN1C(=O)c2ccccc2C1=O`, for which the Potency result in experiment [1] and in experiment [2] was “inactive” each time.

For `CN1C[C@H](C(=O)N[C@]2(C)O[C@@]3(O)[C@@H]4CCCN4C(=O)[C@H](Cc4ccccc4)N3C2=O)C=C2c3cccc4[nH]cc(c34)C[C@H]21`, the Potency result in experiment [1] and in experiment [2] was “inactive” throughout.

For the compound `CCCCC(CC)C(=O)Cl` (stereo unspecified), the Potency entry in experiment [1] and in experiment [2] was “inactive” throughout.

Turning to `CC12CC1(C)C(=O)N(c1cc(Cl)cc(Cl)c1)C2=O` (stereo unspecified), the Potency result in experiment [1] and in experiment [2] was “inactive” each time.

With `CCOC(=O)COc1ccc(Cl)cc1Cl`, the Potency entry in experiment [1] and in experiment [2] was “inactive” in each case.

For `CC(C)NC(=O)N1CC(=O)N(c2cc(Cl)cc(Cl)c2)C1=O`, the Potency entry in experiment [1] and in experiment [2] was “inactive” each time.

Regarding `C[C@]12CC[C@H]3[C@@H](CCC4=CC(=O)CC[C@@]43C)[C@@H]1CC[C@@H]2O`, the Potency entry in experiment [1] and in experiment [2] was “inactive” in each case.

For `CCCCCCCCCC(CC)c1ccc(S(=O)(=O)O)cc1` (stereo unspecified), the Potency entry in experiment [1] and in experiment [2] was “inactive” in each case.
